Screens: PubChem BioAssay, Broad Institute
This is one part of a sample in which hits are shown more often than they occur.
miR-122 inh = raises miR-122 sensor activity in Huh7 cells | Huh7 psiCHECK-miR122 Renilla luciferase sensor, 48 h | activation, % at 12.5 µM | 340,000 compounds, 0.14% hits;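 active means mean activation of 30% or more, with every replicate also reaching 30%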;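 further: 0% = median of neutral control wells and 100% = median of positive control wells; higher luciferase signal means stronger suppression of miR-122 activity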
An asterisk follows results filed as active.

SMILES	miR-122 inh
CC(C)CC#Cc1cnc2c(c1)C(=O)N([C@H](C)CO)C[C@H](C)[C@@H](CN(C)C(=O)C1CCCCC1)O2	-10.4
CCc1nc2sc(C)c(C)c2c(=O)n1CCO	34.7*
O=C(Nc1ccc(CN2CCOCC2)cc1)c1ccc(-c2ccc(Cl)cc2Cl)o1	33.8*
C[C@@H]1CN([C@@H](C)CO)S(=O)(=O)c2ccc(-c3ccccc3)cc2O[C@H]1CN(C)Cc1ccccc1C(=O)O	-5.0
C[C@@H]1CN([C@@H](C)CO)C(=O)c2cc(C3=CCCCC3)cnc2O[C@H]1CN(C)Cc1ccccc1C(=O)O	1.8
COc1ccc(-c2ccc3c(c2)O[C@H](CN(C)C(=O)c2ccccc2F)[C@H](C)CN([C@@H](C)CO)S3(=O)=O)cc1	12.9
Cc1ccc(S(=O)(=O)Nc2ccc3ccccc3c2)cc1	-118.3
CCCNC(=O)N(C)C[C@@H]1Oc2ncc(/C=C/c3ccccc3)cc2C(=O)N([C@@H](C)CO)C[C@H]1C	4.4
C[C@H]1CN([C@@H](C)CO)S(=O)(=O)c2ccc(/C=C/c3ccccc3)cc2O[C@H]1CN(C)C(=O)c1cccnc1	-11.5
CC(C)C(=O)Nc1ccc2c(c1)C(=O)N(C)[C@H]1CC[C@H](CC(=O)NCCc3ccccc3)O[C@H]1CO2	53.3*
C[C@@H]1CN([C@H](C)CO)S(=O)(=O)c2ccc(C3=CCCCC3)cc2O[C@H]1CN(C)C(=O)CC1CC1	-5.7
COCC#Cc1cnc2c(c1)C(=O)N([C@@H](C)CO)C[C@@H](C)[C@H](CN(C)C(=O)Cc1cccnc1)O2	3.9
C[C@@H]1CN([C@@H](C)CO)S(=O)(=O)c2ccc(C#CCC3CCCC3)cc2O[C@H]1CN(C)C(=O)c1ccccn1	-3.7
C[C@@H]1CN([C@H](C)CO)S(=O)(=O)c2ccc(-c3ccccc3)cc2O[C@H]1CN(C)Cc1cccnc1	-16.8
C[C@H]1CN([C@@H](C)CO)C(=O)c2cc(-c3cncnc3)cnc2O[C@@H]1CN(C)Cc1ccccc1	-3.9
C[C@H]1CN([C@@H](C)CO)S(=O)(=O)c2ccc(-c3ccncc3)cc2O[C@@H]1CN(C)Cc1cncnc1	-8.8
CCCNC(=O)N1C[C@@H](C)[C@H](OC)CN(C)C(=O)c2cc(NS(=O)(=O)CC)ccc2OC[C@H]1C	-2.0
COc1ccc(NC(=O)Nc2ccc3c(c2)OC[C@H](C)NC[C@@H](C)[C@@H](OC)CN(C)C3=O)cc1	-1.6
C[C@@H]1CN([C@@H](C)CO)S(=O)(=O)c2ccc(C#Cc3cccc(F)c3)cc2O[C@H]1CN(C)C(=O)CN1CCOCC1	-2.1
Cc1ccccc1S(=O)(=O)N1CC[C@@H]2[C@@H](CO)Nc3ccc(-c4ccc(F)cc4)cc3[C@@H]21	-157.5
C[C@@H]1CN([C@H](C)CO)S(=O)(=O)c2ccc(-c3ccc(C(=O)N(C)C)cc3)cc2O[C@H]1CN(C)C	7.3
C[C@H]1CN([C@@H](C)CO)C(=O)c2cc(C#Cc3ccccn3)cnc2O[C@H]1CN(C)CC1CCOCC1	0.9
COc1ccc(C(=O)N[C@H](C(=O)Nc2nc3ccccc3[nH]2)C(C)C)cc1	-116.9
C/C=C/c1ccc2c(c1)O[C@@H](CN(C)Cc1ccccc1F)[C@H](C)CN([C@@H](C)CO)S2(=O)=O	0.5
CO[C@@H]1CN(C)C(=O)c2cc(NC(=O)Nc3ccccc3)ccc2OC[C@@H](C)NC[C@@H]1C	-1.4
SMILES	miR-122 inh
C[C@H]1CN([C@@H](C)CO)C(=O)c2cccc(NC(=O)NC3CCCCC3)c2O[C@@H]1CN(C)Cc1ccc(C(F)(F)F)cc1	-121.0
C[C@H]1CN([C@@H](C)CO)C(=O)c2cc(-c3ccccc3F)cnc2O[C@@H]1CN(C)Cc1ccccc1F	6.7
O=[N+]([O-])c1ccc(N/N=C/c2ccc[nH]2)cc1	44.8*
C[C@@H]1CN([C@H](C)CO)C(=O)c2cc(C#CC3(O)CCCC3)cnc2O[C@@H]1CN(C)C(=O)Cc1ccccc1	1.6
C/C=C/c1cnc2c(c1)C(=O)N([C@@H](C)CO)C[C@H](C)[C@@H](CN(C)C(=O)Cc1cccnc1)O2	-3.4
COc1cccc(C#Cc2ccc3c(c2)O[C@@H](CN(C)S(=O)(=O)c2ccccc2F)[C@H](C)CN([C@H](C)CO)S3(=O)=O)c1	0.5
COCC(=O)Nc1ccc2c(c1)OC[C@@H](C)NC[C@H](C)[C@H](OC)CN(C)C2=O	-0.9
C[C@H]1CN([C@@H](C)CO)C(=O)c2cc(-c3ccccc3F)cnc2O[C@H]1CN(C)Cc1ccccc1F	2.2
CC(C)CC#Cc1cnc2c(c1)C(=O)N([C@@H](C)CO)C[C@@H](C)[C@H](CN(C)C(=O)Nc1cc(F)ccc1F)O2	-0.5
COc1ccc(C#Cc2cnc3c(c2)C(=O)N([C@@H](C)CO)C[C@@H](C)[C@H](CN(C)CC2CCOCC2)O3)cc1	7.1
COc1ccccc1-c1ccc2c(c1)O[C@@H](CN(C)S(=O)(=O)c1ccc(F)cc1)[C@@H](C)CN([C@@H](C)CO)S2(=O)=O	35.9*
COCC#Cc1cnc2c(c1)C(=O)N([C@@H](C)CO)C[C@@H](C)[C@H](CN(C)C(=O)Nc1c(C)noc1C)O2	4.7
Cc1ccc(-c2ccc3c(c2)O[C@H](CN(C)Cc2cccc(C(=O)O)c2)[C@@H](C)CN([C@H](C)CO)S3(=O)=O)cc1	-16.1
COc1cccc(-c2cnc3c(c2)C(=O)N([C@H](C)CO)C[C@H](C)[C@@H](CN(C)Cc2ccccc2)O3)c1	4.3
C[C@H]1CN([C@@H](C)CO)C(=O)c2cc(-c3ccc(F)cc3)cnc2O[C@H]1CN(C)C(=O)c1cccnc1	5.5
CCCN(C)C[C@H]1Oc2cc(C#Cc3ccccc3F)ccc2S(=O)(=O)N([C@H](C)CO)C[C@@H]1C	-11.6
C[C@@H]1CN([C@@H](C)CO)S(=O)(=O)c2ccc(C#Cc3ccccn3)cc2O[C@@H]1CN(C)Cc1ccc(F)cc1	-2.9
C[C@H](CO)N1C[C@H](C)[C@H](CN(C)S(C)(=O)=O)Oc2cc(-c3ccccc3F)ccc2S1(=O)=O	6.8
FC(F)(F)c1cc(CCN2CCNC[C@@H]2CC2CCCCC2)cc(C(F)(F)F)c1	37.7*
C[C@H](CO)N1C[C@H](C)[C@H](CN(C)C(=O)c2cnccn2)Oc2ncc(C#Cc3ccccn3)cc2C1=O	6.8
CCCN(C)C[C@@H]1Oc2cc(C#CC(C)C)ccc2S(=O)(=O)N([C@@H](C)CO)C[C@@H]1C	5.4
O=C1/C(=C/c2ccncc2)CCC/C1=C\c1ccncc1	77.8*
CO[C@H]1CN(C)C(=O)c2ccc(NC(=O)Nc3ccc(F)cc3)cc2OC[C@H](C)NC[C@H]1C	-2.0
CCOc1ccc(NS(=O)(=O)c2cc(NC(=O)C3CC3)ccc2C)cc1Br	-140.2
COCC(=O)N(C)C[C@@H]1Oc2cc(C#CC3CC3)ccc2S(=O)(=O)N([C@@H](C)CO)C[C@H]1C	-0.6
CC(=O)c1cccc(S(=O)(=O)NCC2CCCCC2)c1	51.0*
CN1C(=O)c2cc(NC(=O)Nc3ccccc3F)ccc2OC[C@@H]2O[C@@H](CC(=O)NCc3ccc(-c4ccccc4)cc3)CC[C@H]21	47.8*
Cc1ccc(-c2cnc3c(c2)C(=O)N([C@H](C)CO)C[C@@H](C)[C@H](CN(C)CC2CCCCC2)O3)cc1	32.1*
C[C@@H]1CN([C@H](C)CO)C(=O)c2cc(-c3cccc(C#N)c3)cnc2O[C@@H]1CN(C)C(=O)C1CCCCC1	5.7
Cc1ccc(-c2cnc3c(c2)C(=O)N([C@H](C)CO)C[C@H](C)[C@@H](CN(C)C(=O)c2ccncc2)O3)cc1	-7.6
